Here are results for 75 molecules from PubChem BioAssay AID1347131 (National Center for Advancing Translational Sciences (NCATS), 2019).

Hit rate of the full screen: of about 410,000 compounds, about 2,000 (0.49%) were called active. Roughly 8% stayed inconclusive and do not appear here. Calls come from the whole dose curve; tested in HEK293 reporter line. Shown is part of a subset that was picked to be rich in actives. Entries that show only a call come without a potency.
Potency is the fitted concentration of half-maximal effect.

A short description of the assay: qHTS Assay for Foot and Mouth Disease Virus Antivirals: Primary Screen against the MLPCN compound library. Note: nearly all actives have a fitted effect of over 55% in size. To be noted: FMDV antiviral cell-based qHTS; series mostly up to 57.9 µM. A general note: In qHTS, concentration-response curves come from the screen itself.
On to `CCOc1ccc(-n2c(SCc3nc(-c4ccc(OC)cc4)no3)nnc2-c2ccncc2)cc1`, for which the Potency entry is “inactive”.
With `CN(C)c1ccc(/C=C/c2ccc3ccccc3n2)cc1` the entry was “inactive”.
In the case of `COc1ccc(-c2cc(=NC(CC(C)C)C(=O)O)c3cc(C)ccc3o2)cc1` (stereo not given), the Potency entry is “inactive”.
For `COc1ccccc1N1CCN(c2ncnc3c2cnn3-c2ccc(C)cc2)CC1` the value was “inactive”.
As for `CCOc1ccc(CN(C)C(=O)c2cc(S(=O)(=O)N3CCCC3)ccc2C)cc1`, the Potency result was “inactive”.
For `CC(=O)Nc1ccc(S(=O)(=O)N(C)CC(=O)Nc2ccc(Br)cc2F)cc1`, the Potency entry was “inactive”.
Regarding `CCOC(=O)C1=C(C)Nc2ccccc2N=C1NC(=O)c1oc2ccccc2c1COC`, the Potency result was “inactive”.
For `CN(C(=O)OC(C)(C)C)c1ccc(-c2nc3ccccc3s2)cc1` the value was “inactive”.
On to `COc1ccc(/C=N/NC(=S)Nc2cc(S(=O)(=O)N3CCOCC3)ccc2N2CCOCC2)cc1O`, for which the Potency result was “inactive”.
For `O=C(NCCc1nc(-c2ccc(F)cc2)no1)c1ccc(F)cc1` the value was “inactive”; for `O=C(NC(=S)Nc1ccc2c(c1)OCO2)c1ccc(Cl)cc1`, “inactive”; for `CC(=O)Nc1ccc(S(=O)(=O)Nc2nc3ccccc3s2)cc1`, “inactive”.
Regarding `Cc1cc(NC(=O)c2ccc3c(c2)OCO3)ccc1NC(=O)c1ccccc1`, the Potency entry was “inactive”.
With `CN(c1ccccc1)S(=O)(=O)c1cccc(C(=O)Nc2cccc(C(=O)NC3CC3)c2)c1`, the Potency entry is “inactive”.
With `CCOc1ccc(C(=O)Nc2ccc3nc(SCC(=O)N(C)c4ccccc4)sc3c2)cc1` the entry was “inactive”; with `CCCN1C(=O)c2cc(C(=O)Nc3ccccc3OC)ccc2C1Nc1ccccc1OC` (stereo not given), “inactive”; with `CC(C)Oc1ccc(CNC(=O)c2cccc(NC(=O)N3CCSc4ncccc43)c2)cc1`, 20 µM (active).
For `CC(C)(C)OC(=O)N1CCCC(C(=O)Nc2cccc(C(=O)NCc3ccccc3)c2)C1` (stereo not given) the value was “inactive”; for `COc1cccc(N2CCN(C(=O)c3ccc4c(Cl)c5c(nc4c3)CCCC5)CC2)c1`, “inactive”; for `COC(=O)c1ccc(-c2nc3ccccc3[nH]2)cc1`, 15.8 µM (active).
For `CCc1ccc(C2CC(c3cccc(OC)c3)n3nc(N)nc3N2)cc1` (stereo not given) the value was “inactive”; for `CSc1ccccc1OCc1cc(C(=O)NCC(C)(C)N2CCOCC2)no1`, “inactive”.
Turning to `O=C(CCCCn1c(=O)c2ccccc2n(CC(=O)Nc2cccc(F)c2)c1=O)NCc1ccccc1Cl`, the Potency result was “inactive”.
In the case of `CCCc1cnc(N2CCN(C(=O)c3ccc(F)cc3)CC2)nc1`, the Potency result was “inactive”.
For the molecule `Cn1c(=O)n(C)c2cc(C(=O)Nc3ccc4c(c3)OCO4)ccc21`, the Potency entry is “inactive”.
For `CCc1ccc(C(=O)C[n+]2cccc3cc(OC)ccc32)cc1`, the Potency is 8.91 µM (active).
With `CN(c1ccc(OCC(=O)Nc2ccc(S(N)(=O)=O)cc2)cc1)S(=O)(=O)c1ccc(F)cc1` the entry was “inactive”; with `CC1(c2nnc(-c3ccncc3)o2)CC(c2ccc([N+](=O)[O-])cc2)=NO1` (stereo not given), “inactive”.
`Brc1ccc(C2C3=C(Nc4ncnn42)c2ccccc2OC3c2ccncc2)cc1` (stereo not given): the Potency was 17.8 µM (active).
With `COc1ccc(C(=O)Nc2ccc(C)cn2)c(OC)c1` the entry was “inactive”.
For `CSCCC(c1nnnn1C1CCCCC1)N1CCC(n2c(=O)[nH]c3ccccc32)CC1` (stereo not given) the value was “inactive”; for `c1ccc(C(=NNc2nc3ccccc3s2)c2ccccn2)cc1`, “inactive”; for `CSc1nc2ccccc2n1C(=O)NC1CCCCC1`, “inactive”.
As to `COc1cc(/C=N/NC(N)=S)cc(Br)c1OCc1ccccc1F`, the Potency result was “inactive”.
In the case of `Nc1nc(CSc2n[nH]c(-c3ccccc3)n2)nc(Nc2ccccc2)n1`, the Potency was 25.1 µM (active).
With `CCCS(=O)(=O)c1cscc1NC(=O)c1c(-c2c(F)cccc2Cl)noc1C` the entry was “inactive”.
`CC(C(=O)Nc1ccccc1-c1ccccc1)N(C)Cc1nc2ccccc2c(=O)[nH]1` (stereo not given): the Potency result is “inactive”.
As to `Cc1cccc(NC(=O)CSc2nnc(NC(=O)CN3CCOCC3)s2)c1`, the Potency result was “inactive”.
As to `CCn1cc(C(=O)OCC(=O)OC2CC(C)CCC2C(C)C)c(=O)c2ccc(C)nc21` (stereo not given), the Potency is 22.4 µM (active).
With `Brc1ccc(OCc2ccccc2)c(CNCc2ccncc2)c1`, the Potency was 20 µM (active).
With `Cc1ccc(C)c(Nc2cc(C)nc3ccccc23)c1` the entry was “inactive”; with `CC1CCCCN1C(=O)CSc1c2c(nc3cc(Cl)ccc13)CCCC2` (stereo not given), “inactive”; with `O=S(=O)(c1ccc(Cl)cc1)c1nnn2c1nc(NC1CCCCC1)c1sccc12`, “inactive”.
Take `Cc1ccc(-c2nc3cc(NC(=O)C(C)C)ccc3o2)cc1C`: the Potency was 22.4 µM (active).
For `Nc1ccc(-c2ccc(N)cc2C(F)(F)F)c(C(F)(F)F)c1` the value was “inactive”; for `c1ccc(Sc2cccc3ccccc23)c(CNC2=NCCN2)c1`, “inactive”.
Take `CC(C)c1cc(Br)c(NC(=O)Nc2cccnc2)c(Br)c1`: the Potency entry was “inactive”.
On to `O=C(CN1CCN(S(=O)(=O)c2cc(C(F)(F)F)ccc2Cl)CC1)N1CCc2ccccc2C1`, for which the Potency entry is “inactive”.
As for `CCn1c(=O)c(C(=O)NCc2ccc(OC)c(OC)c2)c(O)c2ccccc21`, the Potency entry was “inactive”.
For `Cc1cccc(/C(N)=N/OC(=O)c2ccc(Cl)cc2Cl)c1` the value was 20 µM (active); for `COc1ccc(S(=O)(=O)N2CCCN(CCC(=O)Nc3cccc(C(F)(F)F)c3)CC2)cc1`, “inactive”.
For `COc1ccc2c(CC(=O)Nc3ccccc3N3CCOCC3)coc2c1` the value was “inactive”.
For `O=C(Nc1cccc(N2C(=O)C3CCCCC3C2=O)c1)c1ccccc1` (stereo not given) the value was 14.1 µM (active).
`Cc1ccc2[nH]c(CSc3nnc(NC(=O)c4ccccc4F)s3)cc(=O)c2c1`: the Potency entry was “inactive”.
For `COc1ccc(C2C3C=CCC(c4cccc(-c5ccc(C)cc5)c4)C3C(=O)N2Cc2ccccc2)cc1Cl` (stereo not given) the value was 12.6 µM (active); for `O=C(/C=C/c1cccs1)N1CCC2(CC1)Oc1ccc(Cl)cc1C(=O)C21CC(c2cccnc2)=NO1` (stereo not given), “inactive”.
With `Cc1ccc(C(=O)N2CCN(c3nc4ccccc4n3C)CC2)cc1`, the Potency entry is “inactive”.
With `Cc1ccccc1CN1CCc2nc(N3CCN(c4ccccn4)CC3)ncc2C1` the figure was 15.8 µM (active).
For `O=C(/C=C/c1ccco1)N1CCN(C/C=C/c2ccccc2)CC1` the value was “inactive”.
With `O=C(O)C1C2C=CC(C2)C1C(=O)Nc1ccc2c(c1)OCCO2` (stereo not given) the entry was “inactive”; with `Cc1nc2c(-c3ccc(F)cc3)c(C)nn2c(C)c1CCC(=O)Nc1ccccc1`, “inactive”; with `CCOC(=O)/C=C/C(=O)Nc1ccc(S(=O)(=O)N2CCCCCC2)cc1`, “inactive”.
In the case of `Cc1ccc(-c2cc(-c3ccccc3)cc(-c3ccccc3)[n+]2-c2ccccc2C(=O)O)cc1`, the Potency entry was “inactive”.
Regarding `Cc1ccc(/C=C2/C(=N)N3N=C(CC(=O)N4CCCC4)SC3=NC2=O)o1`, the Potency entry is “inactive”.
Regarding `CCN(CC)CCN(C(=O)c1ccc2c(c1)CCCC2)c1nc2ccc(C)cc2s1`, the Potency entry is “inactive”.
For `N#C/C(=C/c1ccc(N2CCOCC2)o1)c1nc2ccccc2[nH]1` the value was 8.91 µM (active); for `Cc1occc1C(=O)NC1CCCN(Cc2ccc(Cl)cc2)C1` (stereo not given), “inactive”; for `O=C(c1ccc2c(c1)N(Cc1ccccc1F)C(=O)c1ccccc1S2=O)N1CCN(c2ccccc2)CC1` (stereo not given), “inactive”.
In the case of `COc1ccc(NC(=O)c2c(NC(=O)c3ccc(Br)cc3)sc3c2CCCC3)cc1`, the Potency result is “inactive”.
For `COc1cc(/C=C(\C#N)c2ccccn2)ccc1OCC(=O)Nc1cccc(C(F)(F)F)c1`, the Potency entry was “inactive”.
With `O=C(Nc1ccc(Br)cc1)c1cccc(N2C(=O)C3CCCCC3C2=O)c1` (stereo not given), the Potency entry was “inactive”.
With `CC(=O)NC12CC3CC(C1)CC(C(=O)Oc1ccc(N(C)S(=O)(=O)c4cc(C)ccc4C)cc1)(C3)C2` the entry was “inactive”; with `O=C(CSc1nc2ccccc2c(=O)n1Cc1ccco1)c1ccc(F)cc1`, “inactive”; with `Cc1ccc(C)c(N2CCN(C(=O)CCS(=O)(=O)c3ccc4c(c3)NC(=O)CO4)CC2)c1`, 12.6 µM (active).
Take `Cc1ccc(-n2ncc3c(N4CCCCCC4)ncnc32)cc1`: the Potency entry is “inactive”.
